Only a selection was taken, and hits are over-represented in it overall.
RmlCD inh mix – inhibitors of RmlC and RmlD coupled enzymes. RmlC/RmlD coupled enzyme inhibition, 384-well mixture HTS. inhibition, % at 5.5 µM. actives 0.39% (n = 110,000). AID 1532; in the data active = inhibition above about 30%, passing the limit was not always enough
HIV RNase H inh – blocks HIV-1 RNase H cleavage of RNA/DNA duplex | RT-RNase H RNA/DNA duplex cleavage, fluorescence | P04585 | AID 565 | inhibition, % at 10 µM | actives 1.9% (n = 65,000); in the data active = inhibition above about 50%
RmlCD fluor art – shows fluorescent artifact in RmlC/RmlD assay, dose-response counter-screen; AID 1696; actives 96% (n = 360); shares compounds with RmlCD inh mix; calls only; RmlC/RmlD assay fluorescence artifact counter-screen; call rule not given here;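 also: compound alone with no enzyme and no substrates present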
* marks the source's active call; other numbers are inactive results; i = inactive; . = no result given; + = active, no number.

SMILES	RmlCD inh mix	HIV RNase H inh	RmlCD fluor art
Cc1cc(C)nc(Sc2nc(Cl)nc(N(c3ccccc3)c3ccccc3)n2)n1	6	.	.
CCn1nnc(NC(=O)c2cccc(-c3cc4ccccc4oc3=O)c2)n1	56	0	.
COc1ccc(-c2nc(C#N)c(N3CCC(C(N)=O)CC3)o2)cc1	50*	.	+
CCCCNC(=O)[C@@H]1CC=C[C@@H]2CCN(C3CC3)C(=O)[C@@H]21	-5	.	.
COc1ccc(NC(=O)c2oc3ccccc3c2NC(=O)COc2ccccc2OC)c(OC)c1	104*	22	+
O=C(CN1C(=O)c2ccccc2C1=O)Nc1ccccc1C(=O)NC1CCCCC1	11	.	.
CCCc1cc(=O)oc2c(CN3CCCC3)c(O)ccc12	99*	-13	+
O=c1oc2c(CN3CCOCC3)c(O)ccc2c2c1CCC2	100*	-6	+
CCOCCCn1c(C)nc2c(c1=O)c1nc3ccccc3nc1n2CCC1=CCCCC1	.	-25	.
CCOc1ccc(-c2nn3c(-c4ccc(OC)cc4)nnc3s2)cc1	.	-1	.
CCOC(=O)CN1C=C(c2ccc3ccccc3n2)C(C[N+](=O)[O-])c2ccccc21 (configuration not stated)	47*	.	+
COc1ccc(OC)c(-n2cnnn2)c1	7	-10	.
CCOC(=O)c1c(N)n(CCN2CCCCC2)c2nc3ccccc3nc12	38*	2	+
Nc1c(C(=O)c2ccccc2)sc2snc(SCC(=O)c3ccccc3)c12	-14	.	.
COCC(=O)N(C)c1nnc(-c2ccccn2)s1	111*	18	+
COc1cccc(C(=O)SC2=NCCS2)c1	12	-34	.
Cc1ccc2cc3cc(C(=O)N4CCN(Cc5ccccc5)CC4)sc3nc2c1	-10	.	.
CCOC(=O)c1c(NC(=O)Cn2nnc(-c3ccc(Cl)cc3)n2)sc(CC)c1C	-10	.	.
CC(=O)Nc1cccc(Oc2ccc(-c3noc(C)n3)cc2)c1	2	0	.
CCOc1ccc(NS(=O)(=O)c2cc(OC)ccc2OC)cc1	-4	.	.
COc1ccc(NC(C)=O)cc1NC(=O)CSc1nnc(-c2ccc(F)cc2)n1N	1	-2	.
CCCc1cc(NCC2CCCO2)n2c(nc3ccccc32)c1C#N (configuration not stated)	102*	.	+
CNC(=O)c1cc2c(s1)-c1ccccc1CC2	.	.	+
NC(=O)c1sc2nc(-c3ccco3)ccc2c1N	3	.	.
O=C(CN1CCCC1)Nc1ccc(-c2nc3cc(NC(=O)CN4CCCC4)ccc3o2)cc1	46*	23	+
SMILES	RmlCD inh mix	HIV RNase H inh	RmlCD fluor art
COc1ccc(C)cc1Cn1c(S(C)(=O)=O)nc2ccccc21	i	-63	.
Cc1cc(=O)oc2c(CN3CCCCC3)c(O)c(Cl)cc12	94*	-2	+
CC(=O)Nc1sc2c(c1CN1CCN(c3ccccn3)CC1)CCCC2	-8	1	.
COc1cc2c(cc1OC)-c1nnc(-c3cccs3)n1C1(CCCC1)C2	12	.	.
COc1ccc([C@@H]2[C@H]3C(=O)N(c4cccc(C(F)(F)F)c4)C(=O)[C@H]3ON2C)cc1	-8	.	.
CCc1nnc(NC(=O)CSc2ncc(-c3ccccc3)n2CC)s1	-4	-1	.
CC(C)(O[C@@H]1O[C@H](CO)[C@@H](O)[C@H](O)[C@H]1O)[C@H]1Cc2cc3ccc(=O)oc3cc2O1	56*	.	+
O=S1(=O)c2ccccc2C(CCO)N1Cc1ccccc1 (configuration not stated)	-1	.	.
Cc1nc2ccc(S(=O)(=O)NCC(=O)N3CCCC(C)C3)cc2s1 (configuration not stated)	-15	-18	.
CCOC(=O)N1CCC(Nc2ncnc3c2cnn3-c2ccc(Cl)cc2)CC1	-13	0	.
COc1cc(OC)c(C2C(C(=O)O)c3ccccc3C(=O)N2C)cc1OC (configuration not stated)	-7	1	.
Cc1ccccc1-c1c(C)oc2cc(O)ccc2c1=O	38*	-6	+
COc1ccc(-c2c(C#N)c(SCC(N)=O)nc3c2CCCC3)cc1	-11	.	.
COc1cc(-c2nc3ccccn3c2/N=C/c2ccccc2)ccc1O	67*	.	+
C=CCNc1oc(-c2cccs2)nc1C#N	108*	.	+
CC(C)CN(Cc1c(O)ccc2c3c(c(=O)oc12)CCC3)CC(C)C	95*	.	+
C=CCOn1c(=O)c(=O)n(OCc2ccccc2)c2ccccc21	-16	-6	.
c1ccc(Cn2ncc3ccccc32)cc1	8	-52	.
COCCCNC(=O)c1cc2c(=O)n3cccc(C)c3nc2n(C(C)C)c1=N	64*	-21	+
CC(=O)Oc1ccc2c(C)cc(=O)oc2c1	+	.	+
CCOC(=O)N1CCN(C(=O)c2ccc3nc4ccc(Cl)cc4c(=O)n3c2)CC1	48*	-2	+
Nn1cc(-c2ccccc2)nc1SCC(=O)NCCN1C(=O)CSC1=O	5	-2	.
COC(=O)c1sc2ccccc2c1C(=O)OC	6	-27	.
CCOc1cc(CNCc2ccncc2)cc(Br)c1OCc1ccc(F)cc1	16	.	.
CN(CCOc1ccc(-c2ccn(S(=O)(=O)c3cccc4ccccc34)n2)cc1)c1ccccn1	6	.	.
SMILES	RmlCD inh mix	HIV RNase H inh	RmlCD fluor art
CC(C)C[C@H]1C(=O)N2CCCC2[C@]2(O)O[C@](NC(=O)[C@@H]3C=C4c5cccc6[nH]cc(c56)CC4N(C)C3)(C(C)C)C(=O)N12 (some centres not stated)	-3	.	.
COc1ccc(N2CCN(C(=O)c3ccc(N4C(=O)NC5CC4(C)Oc4ccccc45)cc3)CC2)cc1 (configuration not stated)	3	-7	.
CC(=O)c1cccc(NC(=O)C(OC(=O)/C=C/c2ccc3c(c2)OCO3)c2ccccc2)c1 (configuration not stated)	-18	.	.
O=C(Nc1ccccc1C(=O)NC(Cc1ccccc1)C(=O)NC1CCCCCC1)c1ccccc1 (configuration not stated)	6	.	.
CCCC(=O)Nc1cc(Cl)ccc1N1CCN(C(=O)CC)CC1	-11	-8	.
Cc1ccc(S(=O)(=O)C2(C(=O)Nc3cccc(F)c3)CC2)cc1	-7	-8	.
CCN1CCc2c(sc(N)c2C#N)C1	8	15	.
COc1ccc(-c2c[n+]3c4n2CCCCC4=C(c2ccccc2)C3)cc1	91*	.	+
CC1(C)Cc2ccccc2-c2nc(NCCO)n(-c3ccccc3)c(=O)c21	51*	-3	+
O=c1oc2cc(O)ccc2c2c1CCCC2	126*	-28	+
CC(C)C(C(=O)N1CCN(C(=O)OC(C)(C)C)CC1)n1cc(-c2cn([C@@H](C)C(=O)N3CCN(C(=O)OC(C)(C)C)CC3)nn2)nn1 (some centres not stated)	-10	.	.
Cc1cc(=O)oc2c(CN(CC(C)C)CC(C)C)c(O)ccc12	105*	.	+
Cc1cc(Cl)ccc1OC(C)C(=O)N1CCCN(C(=O)C(C)Oc2ccc(Cl)cc2C)CC1 (configuration not stated)	-1	.	.
Cc1cnc(C(=O)Nc2ccccc2-c2nnn(CC(=O)NC3CCCC3)n2)cn1	-11	30	.
COc1ccc(CCNC(=O)CNS(=O)(=O)c2cccs2)cc1OC	6	.	.
COc1ccc(-c2nc(C#N)c(NCCCN3CCOCC3)o2)cc1	.	-4	.

Bioassay records from PubChem.
